ClpP mod – qHTS Assay for Activators of ClpP; actives 1.9% (n = 340,000); ATP-dependent Clp protease proteolytic subunit (Bacillus subtilis (strain 168)), P80244; purified B. subtilis ClpP, FRET peptide cleavage, 20 min; Potency, µM (series often up to 57.5 µM), for inactives: at the highest dose activity change, negative = active; active = well fitted falling curve with a large enough effect; inconclusive = small, poorly fitted or top-dose-only effect; inactive = no such curve, though single readings can be large or run the other way; also: potency is read from the fitted curve at half-maximal effect; the source files actives as falling curves though it sought activators and does not explain the sign; nearly all actives have a fitted effect of over 65% in size
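ClpP 10 microg/mL final, pH 8 Tris/KCl buffer with BSA, glycerol, Tween-20; compound pinned in; FRET-FV substrate; RT 20 min; Ex320/Em430; ΔFRET vs ADEP 5.8 microM, DMSO, no enzyme.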
DT40 TDP1 no CPT – qHTS for Inhibitors of human tyrosyl-DNA phosphodiesterase 1 (TDP1): qHTS in cells in absence of CPT | Potency, µM (titrated, usually from 46.2 µM), for inactives: at the top dose activity change, negative = growth inhibition, hits mostly inhibitors | DT40 Tdp1-/- hTDP1 cells, no CPT, ATP luminescence, 48 h | AID 686978, 2013 | actives 15% (n = 420,000); also: potency is read from the fitted curve at half-maximal effect; % is scaled to controls: 0 for no effect and ±100 for the full control effect; nearly all actives have a fitted effect of over 55% in size
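Cells were dispensed at 400 per well, compounds added by pin tool, plates incubated ≥48 hr at 37 °C, then CellTiter-Glo added for 30 min at room temperature before luminescence reading. Line: DT40 Tdp1-/- complemented with hTDP1; camptothecin omitted.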
DT40 TDP1 CPT – DT40-hTDP1 cell growth loss with CPT; chicken DT40 Tdp1-/-;hTDP1 cells + 20 nM CPT, ATP luminescence, 48 h; Potency, µM (series often up to 46.2 µM), for inactives: at the highest dose activity change, negative = growth inhibition, hits mostly inhibitors; actives 12% (n = 420,000); AID 686979; also: potency is read from the fitted curve at half-maximal effect; % is scaled to controls: 0 for no effect and ±100 for the full control effect; nearly all actives have a fitted effect of over 55% in size
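Chicken DT40 Tdp1-/- cells complemented with human TDP1, 400 cells/well, exposed to compounds plus 20 nM camptothecin for at least 48 h at 37 C; viability read as ATP content by CellTiter-Glo luminescence.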
D3 ag – activates the human D3 dopamine receptor. P35462. D3R DiscoveRx beta-arrestin cells, luminescence, 90 min. max activation, %. actives 0.58% (n = 410,000); in the data active = max activation above about 30%; also: 0% is about no effect
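Agonist-mode cell screen: cells plated at 1500/well and incubated overnight at 37 °C, then exposed to library compounds for 90 min at 37 °C. Detection reagent was added for 30–60 min at room temperature, and luminescence was read.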
D3 antag – blocks the human D3 dopamine receptor; P35462; D3R cells, DiscoveRx beta-arrestin luminescence, antagonist mode; hits give low values; max response, negative = inhibition, %; actives 2.5% (n = 360,000); AID 652054; in the data active = max response below about -50%; inconclusive = no clear call, values can overlap the other calls; also: % is scaled to controls: 0 for no effect and ±100 for the full control effect
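Cells expressing the human receptor were seeded at 1500 cells/well, incubated overnight at 37 degrees C in 5% CO2, then exposed to library compounds with dopamine controls for 90 minutes at 37 degrees C before luminescent detection.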
IL-1B inflam inh – blocks inflammasome-driven IL-1 beta release; THP-1 LPS/ATP IL-1B secretion, AlphaLISA, 16 h; hits give low values; AID 743279; actives 4.7% (n = 360,000); activity change, % at 57.5 µM; in the data active = activity change below about -50%; inconclusive = mostly about -30% to -49%; also: % is scaled to controls: 0 for no effect and ±100 for the full control effect
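Secreted IL-1B measured by AlphaLISA bead assay after 16 h compound exposure of THP-1 cells; compounds (final up to 57.5 uM) added 1 h before LPS (250 ng/mL) and ATP (1.25 mM) stimulation; lower signal means less secretion.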
Active calls of the source: *. Sampled rows, rich in hits. Any-hit rate of the full collection: about 21%. Unless noted, calls follow the shape of the dose curve; as a rule, active = well fitted inhibition curve with a large enough effect; inconclusive = small, poorly fitted or top-dose-only effect; inactive = flat fitted curve, though single readings scatter.

How did C=Cn1cc[n+](CC(=O)c2ccc(OC)cc2)c1 do in these assays?
ClpP mod: -2%; DT40 TDP1 no CPT: 21µM*; DT40 TDP1 CPT: inconclusive; D3 ag: -10; D3 antag: 0; IL-1B inflam inh: 28

What do the screens show for `O=C(NCc1ccc(Cl)cc1)C(=O)Nc1cccc(Br)c1`?
ClpP mod: -2%; DT40 TDP1 no CPT: -21%; DT40 TDP1 CPT: -26%; D3 ag: -3

How did CCOC(=O)N1CCN(c2nc(=S)n(-c3ccccc3)c(C)c2C(C)=O)CC1 do in these assays?
ClpP mod: -1%; DT40 TDP1 no CPT: inconclusive; DT40 TDP1 CPT: 2%; D3 ag: -7; D3 antag: 35; IL-1B inflam inh: 7

Results for CCOC(=O)[C@]12CCCC=C1N(Cc1cccc3ccccc13)C(=O)[C@H](CC(=O)N1CCCC1)C2 ?
ClpP mod: -2%; DT40 TDP1 no CPT: 21µM*; DT40 TDP1 CPT: inconclusive; D3 ag: 9; D3 antag: 12; IL-1B inflam inh: -19

How did O=C(N/N=C/c1ccccn1)c1ccc(Br)o1 do in these assays?
ClpP mod: -2%; DT40 TDP1 no CPT: inconclusive; DT40 TDP1 CPT: inconclusive; D3 ag: -1; D3 antag: 7; IL-1B inflam inh: 5

How did O=C(Nc1ccc(F)cc1)c1oc2ccccc2c1NC(=O)C12CC3CC(CC(C3)C1)C2 do in these assays?
ClpP mod: -2%; DT40 TDP1 no CPT: inconclusive; DT40 TDP1 CPT: 2%; D3 ag: 5

How did CCOc1ccccc1C(=O)N1CCc2cc(OC)c(OC)cc2C1COc1ccc(OC)cc1 (centres undefined) do in these assays?
ClpP mod: 1%; DT40 TDP1 no CPT: 21µM*; DT40 TDP1 CPT: inconclusive; D3 ag: -4

What do the screens show for `Cc1ccc(S(=O)(=O)NCCC(=O)NCc2ccc3c(c2)OCO3)cc1C`?
ClpP mod: -1%; DT40 TDP1 no CPT: -2%; DT40 TDP1 CPT: -11%; D3 ag: -2; D3 antag: -2; IL-1B inflam inh: -9

Results for O=C(CCC(=O)Nc1ccc(Br)cc1)N/N=C/c1ccc(O)cc1 ?
ClpP mod: -11%; DT40 TDP1 no CPT: inconclusive; DT40 TDP1 CPT: -8%; D3 ag: -8; D3 antag: -17; IL-1B inflam inh: 1

What do the screens show for `CCN(c1ccccc1)c1nnc(NC(=O)Nc2cccc(Br)c2)s1`?
ClpP mod: -7%; DT40 TDP1 no CPT: inconclusive; DT40 TDP1 CPT: inconclusive; D3 ag: 3

Results for C[C@H](CO)N1C[C@H](C)[C@@H](CN(C)C(=O)Nc2cc(F)ccc2F)Oc2ncc(-c3cccc(F)c3)cc2C1=O ?
ClpP mod: -7%; DT40 TDP1 no CPT: inconclusive; DT40 TDP1 CPT: inconclusive; D3 ag: -13; D3 antag: inconclusive; IL-1B inflam inh: -29

What do the screens show for `CN(c1ccc(OC(=O)c2ccc(-n3cncn3)c([N+](=O)[O-])c2)cc1)S(=O)(=O)c1ccccc1`?
ClpP mod: 2%; DT40 TDP1 no CPT: -20%; DT40 TDP1 CPT: -25%; D3 ag: 0; D3 antag: 5; IL-1B inflam inh: -9

What do the screens show for `CCOc1cc(OCC)cc(C(=O)Nc2cccc(-c3nc4ccccc4[nH]3)c2)c1`?
ClpP mod: 203%; DT40 TDP1 no CPT: 6.5µM*; DT40 TDP1 CPT: 10µM*; D3 ag: 0

Results for COc1ccc(NC(=O)CC2C(=O)N(c3ccc(C)cc3)C(=O)N2CCc2ccccc2)cc1 (centres undefined) ?
ClpP mod: -1%; DT40 TDP1 no CPT: 15µM*; DT40 TDP1 CPT: 15µM*; D3 ag: -7

What do the screens show for `CCNc1nc(C#N)nc(Nc2ccccc2)n1`?
ClpP mod: -2%; DT40 TDP1 no CPT: 11µM*; DT40 TDP1 CPT: inconclusive

How did CCOC(=O)c1oc2ccccc2c1NC(=O)COC do in these assays?
ClpP mod: -26%; DT40 TDP1 no CPT: -5%; DT40 TDP1 CPT: -12%; D3 ag: -7; D3 antag: -52*; IL-1B inflam inh: -9

How did O=C1C(Cl)=C(N2CCCCCC2)C(=O)N1c1ccc(Cl)cc1 do in these assays?
ClpP mod: 0%; DT40 TDP1 no CPT: inconclusive; DT40 TDP1 CPT: -7%; D3 ag: -5; D3 antag: 0; IL-1B inflam inh: 23

How did CC(C)N1C(=O)CCC1C(=O)NCc1cccs1 (centres undefined) do in these assays?
ClpP mod: 2%; DT40 TDP1 no CPT: 5%; DT40 TDP1 CPT: 3%; D3 ag: -4; D3 antag: 0; IL-1B inflam inh: 9

What do the screens show for `Brc1cccc(OCCn2ccnc2)c1`?
ClpP mod: -1%; DT40 TDP1 no CPT: -14%; DT40 TDP1 CPT: -17%; D3 ag: -3; D3 antag: -65*; IL-1B inflam inh: -15

How did CCN(Cc1ccccc1)C(=O)CN1C(=O)NC(CC)(c2ccc(F)cc2)C1=O (centres undefined) do in these assays?
DT40 TDP1 no CPT: inconclusive; DT40 TDP1 CPT: -4%; D3 ag: -12; D3 antag: -8; IL-1B inflam inh: -22

How did COc1ccc(OC(=O)CSc2nnc(-c3ccc(F)cc3)o2)cc1 do in these assays?
ClpP mod: 2%; DT40 TDP1 no CPT: -27%; DT40 TDP1 CPT: -2%; D3 ag: -6

Results for Brc1ccc(-c2nnc(-c3ccco3)o2)cc1 ?
ClpP mod: 37%; DT40 TDP1 no CPT: -1%; DT40 TDP1 CPT: -14%; D3 ag: 9; D3 antag: -2; IL-1B inflam inh: -7

How did COc1ccccc1N1CCN(c2nc(CNC(=O)c3ccc4c(c3)OCO4)nc3ccccc23)CC1 do in these assays?
DT40 TDP1 no CPT: 13µM*; DT40 TDP1 CPT: 18µM*

Results for O=C1CC(/C=C/c2cccnc2)=Nc2ccccc2N1 ?
DT40 TDP1 no CPT: 16µM*; DT40 TDP1 CPT: 13µM*; D3 ag: -5; D3 antag: inconclusive; IL-1B inflam inh: -93*

How did NC(C(=O)O)C(O)C(=O)O (centres undefined) do in these assays?
DT40 TDP1 no CPT: -3%; DT40 TDP1 CPT: -5%

What do the screens show for `COc1ccc2nc(NN=C(C)c3ccccn3)cc(C)c2c1`?
ClpP mod: -13%; DT40 TDP1 no CPT: 2.9µM*; DT40 TDP1 CPT: 1.6µM*; D3 ag: -4; D3 antag: inconclusive; IL-1B inflam inh: -102*

How did Cc1nn(-c2cc(C(F)(F)F)ccc2Cl)c2nc(C(F)(F)F)[nH]c(=O)c12 do in these assays?
ClpP mod: -2%; DT40 TDP1 no CPT: -3%; DT40 TDP1 CPT: -27%; D3 ag: 29; D3 antag: 16; IL-1B inflam inh: 14

What do the screens show for `Cc1cccn2c(=O)c3cc(C#N)c(=N)n(CCCN4CCOCC4)c3nc12`?
ClpP mod: inconclusive; DT40 TDP1 no CPT: -20%; DT40 TDP1 CPT: inconclusive; D3 ag: -10; D3 antag: -24; IL-1B inflam inh: -4

Assay outcomes: PubChem, National Center for Advancing Translational Sciences (NCATS)
